# For some of these results: Measured potencies and affinities stand elsewhere.
# Columns and labels:
# [1] = target: T1, Methionyl-tRNA synthetase, putative (Leishmania donovani (strain BPK282A1)) (UniProt E9BF75); test: Leishmania donovani Methionine tRNA synthetase (LdMetRS):v7. Dose response assay; format: functional; set-up: conc 80 nM, time 150 minutes
# T1 sequence (whole entry): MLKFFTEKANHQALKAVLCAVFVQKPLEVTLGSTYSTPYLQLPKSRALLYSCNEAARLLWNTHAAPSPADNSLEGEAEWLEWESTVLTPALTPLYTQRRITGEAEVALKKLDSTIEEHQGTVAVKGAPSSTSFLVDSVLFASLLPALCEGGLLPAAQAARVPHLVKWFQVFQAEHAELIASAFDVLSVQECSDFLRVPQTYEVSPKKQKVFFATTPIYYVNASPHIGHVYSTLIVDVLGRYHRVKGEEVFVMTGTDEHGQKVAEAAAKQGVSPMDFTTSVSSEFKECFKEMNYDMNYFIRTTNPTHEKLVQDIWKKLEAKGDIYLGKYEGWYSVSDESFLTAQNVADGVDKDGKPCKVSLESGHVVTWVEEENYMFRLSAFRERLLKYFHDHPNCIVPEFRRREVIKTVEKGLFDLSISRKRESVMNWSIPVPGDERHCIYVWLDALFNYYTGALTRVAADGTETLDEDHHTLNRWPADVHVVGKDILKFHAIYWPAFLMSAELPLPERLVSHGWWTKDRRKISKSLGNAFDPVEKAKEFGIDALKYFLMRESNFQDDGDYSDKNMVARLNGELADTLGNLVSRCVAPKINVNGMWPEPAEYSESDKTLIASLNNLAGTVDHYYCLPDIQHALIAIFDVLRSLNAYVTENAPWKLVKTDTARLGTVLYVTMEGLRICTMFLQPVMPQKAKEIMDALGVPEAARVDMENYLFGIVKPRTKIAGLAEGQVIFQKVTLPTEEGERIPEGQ
# [2] = target: Protein translocase subunit SecA (Escherichia coli (strain K12)) (UniProt P10408); test: Assay to Identify E. coli SecA ATPase Inhibitors; format: functional; set-up: scale not given: direction of the effect not stated beside the values; conditions: 30 µM
# Protein translocase subunit SecA (Escherichia coli (strain K12)), sequence (P10408 whole entry): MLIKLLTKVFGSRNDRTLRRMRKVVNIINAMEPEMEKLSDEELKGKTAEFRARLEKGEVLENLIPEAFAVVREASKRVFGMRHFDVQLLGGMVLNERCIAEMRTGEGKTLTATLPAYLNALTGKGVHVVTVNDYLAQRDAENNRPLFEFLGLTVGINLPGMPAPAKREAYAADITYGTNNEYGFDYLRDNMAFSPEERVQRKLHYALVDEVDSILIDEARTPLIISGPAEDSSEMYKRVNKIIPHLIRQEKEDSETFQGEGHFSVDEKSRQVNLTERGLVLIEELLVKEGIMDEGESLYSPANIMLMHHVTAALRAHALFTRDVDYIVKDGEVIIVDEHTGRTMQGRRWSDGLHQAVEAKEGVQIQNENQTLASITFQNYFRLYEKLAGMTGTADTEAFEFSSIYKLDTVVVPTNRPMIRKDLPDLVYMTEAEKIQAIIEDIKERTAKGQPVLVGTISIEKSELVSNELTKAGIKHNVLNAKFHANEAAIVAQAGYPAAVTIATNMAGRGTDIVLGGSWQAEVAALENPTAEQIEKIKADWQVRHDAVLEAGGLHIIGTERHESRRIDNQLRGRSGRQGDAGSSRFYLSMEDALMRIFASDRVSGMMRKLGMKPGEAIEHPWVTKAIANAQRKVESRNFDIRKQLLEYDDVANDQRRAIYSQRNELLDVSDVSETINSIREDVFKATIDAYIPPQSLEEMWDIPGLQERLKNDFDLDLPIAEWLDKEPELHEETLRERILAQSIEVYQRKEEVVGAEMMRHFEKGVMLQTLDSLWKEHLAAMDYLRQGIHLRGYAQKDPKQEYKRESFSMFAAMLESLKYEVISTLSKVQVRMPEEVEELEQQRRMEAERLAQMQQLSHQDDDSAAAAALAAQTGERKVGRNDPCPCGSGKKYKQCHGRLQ
# [3] = target: T2, Ubiquitin-activating enzyme e1, putative (Leishmania donovani (strain BPK282A1)) (UniProt E9BSI1); test: Leishmania donovani Ubiquitin Activating Enzyme (LdE1); format: functional; set-up: scale not given: direction of the effect not stated beside the values; conditions: 30 µM
# T2 sequence (whole entry): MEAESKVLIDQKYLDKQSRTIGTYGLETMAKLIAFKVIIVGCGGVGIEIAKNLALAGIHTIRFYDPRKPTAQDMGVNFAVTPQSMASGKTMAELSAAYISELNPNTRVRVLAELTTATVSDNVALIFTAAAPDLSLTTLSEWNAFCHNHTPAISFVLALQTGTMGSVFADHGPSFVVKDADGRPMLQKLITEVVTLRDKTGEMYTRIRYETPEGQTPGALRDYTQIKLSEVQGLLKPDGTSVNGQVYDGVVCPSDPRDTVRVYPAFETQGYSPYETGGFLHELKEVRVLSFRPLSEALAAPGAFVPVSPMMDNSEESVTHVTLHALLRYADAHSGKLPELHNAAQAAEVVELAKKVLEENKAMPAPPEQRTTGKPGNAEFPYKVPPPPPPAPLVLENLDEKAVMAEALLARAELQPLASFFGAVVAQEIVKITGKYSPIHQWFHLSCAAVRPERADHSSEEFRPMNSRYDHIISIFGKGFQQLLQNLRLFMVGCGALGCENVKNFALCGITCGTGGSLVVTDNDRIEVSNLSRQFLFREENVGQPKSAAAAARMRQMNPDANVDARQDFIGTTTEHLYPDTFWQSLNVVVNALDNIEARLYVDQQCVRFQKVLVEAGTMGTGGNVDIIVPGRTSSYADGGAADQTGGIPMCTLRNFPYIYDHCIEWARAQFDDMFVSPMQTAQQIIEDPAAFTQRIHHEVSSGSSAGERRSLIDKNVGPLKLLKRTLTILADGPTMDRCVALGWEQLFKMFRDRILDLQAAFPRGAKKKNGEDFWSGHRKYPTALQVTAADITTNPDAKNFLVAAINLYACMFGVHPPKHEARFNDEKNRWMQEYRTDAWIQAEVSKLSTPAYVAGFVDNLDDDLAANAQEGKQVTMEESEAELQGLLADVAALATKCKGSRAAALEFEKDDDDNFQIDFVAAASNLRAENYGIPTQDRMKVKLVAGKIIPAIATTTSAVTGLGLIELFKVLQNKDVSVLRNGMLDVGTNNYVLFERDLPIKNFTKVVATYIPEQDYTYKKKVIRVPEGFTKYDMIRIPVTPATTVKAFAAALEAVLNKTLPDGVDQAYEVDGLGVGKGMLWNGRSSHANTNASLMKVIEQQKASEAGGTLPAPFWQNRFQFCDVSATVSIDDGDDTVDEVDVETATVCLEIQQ
# [4] = target: AMP-activated protein kinase, AMPK (Homo sapiens) (UniProt P54646+O43741+P54619+Q9UGJ0+Q9Y478+Q13131+Q9UGI9); test: AMP-dependent Kinase enzyme assay. An in vitro enzyme assay that detects ADP turnover that is directly proportional to AMPK activity. This uses naive AMPK that is activated during the assay with MK-8722; format: functional; set-up: scale not given: direction of the effect not stated beside the values; conditions: 30 µM
# [5] = target: Sialic acid-binding Ig-like lectin 9 (Homo sapiens) (UniProt Q9Y336); test: Hs-Siglec9 ALPHAscreen SOP 20170721; set-up: scale not given: direction of the effect not stated beside the values; conditions: 10 µM
# Sialic acid-binding Ig-like lectin 9 (Homo sapiens), sequence (Q9Y336 whole entry): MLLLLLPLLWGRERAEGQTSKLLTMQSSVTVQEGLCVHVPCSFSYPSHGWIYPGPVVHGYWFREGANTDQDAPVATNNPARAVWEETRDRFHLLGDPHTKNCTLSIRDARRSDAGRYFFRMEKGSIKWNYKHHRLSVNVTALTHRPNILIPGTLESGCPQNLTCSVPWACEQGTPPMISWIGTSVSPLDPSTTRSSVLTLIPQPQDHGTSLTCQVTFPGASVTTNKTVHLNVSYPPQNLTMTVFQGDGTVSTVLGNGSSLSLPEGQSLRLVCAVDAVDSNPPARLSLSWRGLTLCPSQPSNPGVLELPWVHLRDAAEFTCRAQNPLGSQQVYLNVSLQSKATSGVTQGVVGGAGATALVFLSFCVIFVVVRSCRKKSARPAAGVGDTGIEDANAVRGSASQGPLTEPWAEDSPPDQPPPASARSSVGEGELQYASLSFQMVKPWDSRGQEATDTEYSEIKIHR
# Trypanosoma cruzi = test: Trypanosoma cruzi phosphomannomutase and mannose-1-phosphate guanylyltransferase assay; format: functional; set-up: scale not given: direction of the effect not stated beside the values; conditions: 10 µM
# [6] = target: T3, Arginase-2, mitochondrial (Homo sapiens) (UniProt P78540); test: in vitro enzyme assay to detect the production of urea directly proportional to the activity of Arginase II; format: functional; set-up: scale not given: in the data most compounds retested in dose-response had high values; conditions: 33.3 µM
# T3 sequence (whole entry): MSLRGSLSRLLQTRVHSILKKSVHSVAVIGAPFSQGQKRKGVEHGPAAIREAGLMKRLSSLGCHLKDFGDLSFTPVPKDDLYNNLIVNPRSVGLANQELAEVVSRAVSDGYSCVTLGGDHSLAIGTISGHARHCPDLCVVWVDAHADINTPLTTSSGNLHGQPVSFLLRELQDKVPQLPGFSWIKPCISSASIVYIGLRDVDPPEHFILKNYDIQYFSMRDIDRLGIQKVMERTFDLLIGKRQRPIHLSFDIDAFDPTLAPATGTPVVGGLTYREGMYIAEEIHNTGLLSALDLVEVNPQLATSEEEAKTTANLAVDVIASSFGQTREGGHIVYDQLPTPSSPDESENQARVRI
# [7] = target: T4, Proteasome subunit beta (Trypanosoma cruzi) (UniProt O96673); test: Trypanosoma cruzi proteasome chymotrypsin-like activity (TcProtChymo) assay.; format: functional; set-up: scale not given: in the data most compounds retested in dose-response had high values; conditions: 9.37 µM
# T4 sequence (whole entry): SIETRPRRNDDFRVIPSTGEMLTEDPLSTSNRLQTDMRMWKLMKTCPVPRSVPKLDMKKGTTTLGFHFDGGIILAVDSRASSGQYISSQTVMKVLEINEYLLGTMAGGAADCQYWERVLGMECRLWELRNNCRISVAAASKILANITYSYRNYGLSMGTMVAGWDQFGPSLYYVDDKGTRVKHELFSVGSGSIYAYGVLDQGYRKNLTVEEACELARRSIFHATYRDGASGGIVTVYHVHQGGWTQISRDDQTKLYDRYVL
# Homo sapiens = organism: Homo sapiens; test: To identify inhibition of the IFN signalling (Jak-Stat) pathway via expression of an eGFP reporter gene under the control of an IFN-stimulated response element (ISRE) containing MxA promoter.; format: functional; set-up: scale not given: direction of the effect not stated beside the values; conditions: 30 µM
# [8] = target: T5, Tyrosyl-tRNA synthetase, putative (Trypanosoma cruzi (strain CL Brener)) (UniProt Q4DSP6); test: Trypanosoma cruzi tyrosyl tRNA synthetase (TcYRS) _High Tyrosine SOP; format: functional; set-up: scale not given: in the data most compounds retested in dose-response had high values; conditions: 30 µM
# T5 sequence (whole entry): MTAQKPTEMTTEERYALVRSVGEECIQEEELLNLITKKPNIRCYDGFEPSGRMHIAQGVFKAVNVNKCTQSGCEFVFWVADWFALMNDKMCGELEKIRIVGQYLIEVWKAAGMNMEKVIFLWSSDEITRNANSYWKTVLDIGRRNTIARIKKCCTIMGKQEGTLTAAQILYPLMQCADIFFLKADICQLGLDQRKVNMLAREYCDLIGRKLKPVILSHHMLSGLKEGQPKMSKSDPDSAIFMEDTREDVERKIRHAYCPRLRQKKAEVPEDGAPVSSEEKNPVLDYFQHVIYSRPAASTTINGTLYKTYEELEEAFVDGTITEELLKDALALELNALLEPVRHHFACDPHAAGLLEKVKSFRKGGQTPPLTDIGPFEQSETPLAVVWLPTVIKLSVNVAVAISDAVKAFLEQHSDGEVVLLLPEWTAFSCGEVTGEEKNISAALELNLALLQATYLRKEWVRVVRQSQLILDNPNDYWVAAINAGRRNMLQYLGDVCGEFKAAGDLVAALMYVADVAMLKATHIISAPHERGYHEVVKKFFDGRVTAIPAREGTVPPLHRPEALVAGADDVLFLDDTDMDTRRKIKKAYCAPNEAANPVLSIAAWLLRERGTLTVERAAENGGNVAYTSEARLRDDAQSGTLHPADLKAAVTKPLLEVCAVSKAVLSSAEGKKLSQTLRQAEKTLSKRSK
# [9] = target: T5, Tyrosyl-tRNA synthetase, putative (Trypanosoma cruzi (strain CL Brener)); test: Trypanosoma cruzi tyrosyl tRNA synthetase (TcYRS) SOP; format: functional; set-up: scale not given: direction of the effect not stated beside the values; conditions: 30 µM
# [10] = target: Chromo domain-containing protein 1 (Saccharomyces cerevisiae (strain ATCC 204508 / S288c) (Baker's yeast)) (UniProt P32657); test: ScCHD-1 Enzyme Inhibition Assay; format: functional; set-up: scale not given: in the data most compounds retested in dose-response had high values; conditions: 30 µM
# Chromo domain-containing protein 1 (Saccharomyces cerevisiae (strain ATCC 204508 / S288c) (Baker's yeast)), sequence (P32657 whole entry, the tested form may be a part): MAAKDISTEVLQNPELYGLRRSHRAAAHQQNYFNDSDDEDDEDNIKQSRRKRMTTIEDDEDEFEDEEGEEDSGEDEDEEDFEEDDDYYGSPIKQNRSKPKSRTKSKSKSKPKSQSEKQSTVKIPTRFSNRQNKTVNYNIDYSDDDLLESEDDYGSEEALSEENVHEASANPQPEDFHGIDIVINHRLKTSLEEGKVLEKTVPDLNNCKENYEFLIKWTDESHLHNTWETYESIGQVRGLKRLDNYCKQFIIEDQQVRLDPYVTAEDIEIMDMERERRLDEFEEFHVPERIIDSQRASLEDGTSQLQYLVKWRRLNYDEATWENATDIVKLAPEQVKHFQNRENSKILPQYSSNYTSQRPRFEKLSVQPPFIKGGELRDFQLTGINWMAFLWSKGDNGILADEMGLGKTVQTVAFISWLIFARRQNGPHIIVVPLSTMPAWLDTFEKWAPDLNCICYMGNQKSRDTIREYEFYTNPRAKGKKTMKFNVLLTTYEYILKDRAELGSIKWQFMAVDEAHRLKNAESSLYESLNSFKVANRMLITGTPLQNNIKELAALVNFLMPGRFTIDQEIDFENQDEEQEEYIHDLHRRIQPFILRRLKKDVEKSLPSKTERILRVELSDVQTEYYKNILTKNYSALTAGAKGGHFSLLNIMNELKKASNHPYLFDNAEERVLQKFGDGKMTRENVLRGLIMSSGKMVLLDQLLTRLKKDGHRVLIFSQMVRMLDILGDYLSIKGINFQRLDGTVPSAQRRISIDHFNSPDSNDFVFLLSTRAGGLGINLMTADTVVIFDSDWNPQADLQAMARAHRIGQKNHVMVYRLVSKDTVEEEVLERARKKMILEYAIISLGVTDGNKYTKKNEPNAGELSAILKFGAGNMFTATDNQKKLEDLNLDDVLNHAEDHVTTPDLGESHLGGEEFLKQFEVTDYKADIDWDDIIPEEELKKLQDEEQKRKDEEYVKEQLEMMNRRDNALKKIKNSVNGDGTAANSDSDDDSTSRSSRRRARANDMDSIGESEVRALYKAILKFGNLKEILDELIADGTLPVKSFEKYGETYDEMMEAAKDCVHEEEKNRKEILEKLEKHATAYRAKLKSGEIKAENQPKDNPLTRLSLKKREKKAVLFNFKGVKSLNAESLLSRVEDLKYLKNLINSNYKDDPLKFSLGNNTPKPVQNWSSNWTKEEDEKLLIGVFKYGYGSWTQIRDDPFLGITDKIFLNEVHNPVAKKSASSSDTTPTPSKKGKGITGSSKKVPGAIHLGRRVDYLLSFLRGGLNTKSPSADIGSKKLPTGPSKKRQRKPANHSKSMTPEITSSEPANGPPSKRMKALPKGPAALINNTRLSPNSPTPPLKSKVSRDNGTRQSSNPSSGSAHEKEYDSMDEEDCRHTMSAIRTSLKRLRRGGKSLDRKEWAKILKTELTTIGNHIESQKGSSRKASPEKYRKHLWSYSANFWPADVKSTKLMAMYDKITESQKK
smiles,measurement,setting,value
Cc1cc(C)c(CNC(=O)N2CCCC2c2cccn2C)c(=O)[nH]1 (configuration not stated),PXC50,"[1]; BOTTOM 1.39525403, HILLSLOPE 1.863289847, MAX_EFFECT 51.97132616, TOP 100.0",4.01
same,PXC50,"[1]; BOTTOM -10.14330359, HILLSLOPE 0.427510045, MAX_EFFECT 50.72463768, TOP 100.0",4.22
same,PXC50,[1]; MAX_EFFECT 28.8676236,< 4
same,PXC50,[1]; MAX_EFFECT 30.90211132,< 4
same,PXC50,[1]; MAX_EFFECT 48.51485149,< 4
same,Percent Effect,[2],-1.81%
same,Percent Effect,[3],8.86%
same,Percent Effect,[4],3.05%
same,Percent Effect,[5],2.38%
same,Percent Effect,Trypanosoma cruzi,2.97%
same,Percent Effect,[6],3.66%
same,Percent Effect,[7],10.6%
same,Percent Effect,Homo sapiens,-3.9%
same,Percent Effect,[8],13.5%
same,Percent Effect,[9],27.9%
same,Percent Effect,[10],-14.4%
CC(C)C[C@H](N)COc1cccc(F)c1Oc1cccc(Cl)c1,PXC50,"[1]; BOTTOM 6.91310013, HILLSLOPE 1.495350679, MAX_EFFECT 83.36221837, TOP 100.0",4.36
same,PXC50,"[1]; BOTTOM 8.664927698, HILLSLOPE 1.748800753, MAX_EFFECT 77.85234899, TOP 95.40759793",4.33
same,PXC50,"[1]; BOTTOM 9.147353303, HILLSLOPE 1.551603339, MAX_EFFECT 81.25, TOP 100.0",4.34
same,PXC50,"[1]; BOTTOM -0.863158235, HILLSLOPE 2.70922767, MAX_EFFECT 71.29186603, TOP 83.59060963",4.29
same,PXC50,"[1]; BOTTOM -4.44021311, HILLSLOPE 1.559741226, MAX_EFFECT 77.3512476, TOP 100.0",4.35
Cc1nc2cc(=O)[nH]n2c(C)c1CC(=O)Nc1ccc2ccccc2n1,PXC50,"[1]; BOTTOM 1.14070889, HILLSLOPE 1.278083227, MAX_EFFECT 56.52173913, TOP 100.0",4.1
same,PXC50,[1]; MAX_EFFECT 23.76395534,< 4
same,PXC50,[1]; MAX_EFFECT 26.29558541,< 4
same,PXC50,[1]; MAX_EFFECT 33.33333333,< 4
same,PXC50,[1]; MAX_EFFECT 45.21452145,< 4
same,Percent Effect,[2],-3.58%
same,Percent Effect,[3],5.26%
same,Percent Effect,[4],-24.7%
same,Percent Effect,[5],6.53%
same,Percent Effect,Trypanosoma cruzi,0.564%
same,Percent Effect,[6],-6.51%
same,Percent Effect,[7],-1.34%
same,Percent Effect,Homo sapiens,-15.5%
same,Percent Effect,[8],16.2%
same,Percent Effect,[9],12.2%
same,Percent Effect,[10],-1.37%

# Reference: ChEMBL document CHEMBL3988442, “University of Dundee, Small-Polar-MMV Screening Library” (2021)
